# Assay results published in PubChem BioAssay AID488857 (Sanford-Burnham Center for Chemical Genomics, 2010).
# Out of some 1,400 compounds screened, about 560 (40%) were called active. The set was probably picked from earlier hits. The list shows a part of the results. Unmarked numbers belong to inactive results.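 The calls were made as follows: active = mean inhibition over duplicate tests at 10 µM above 50%; inactive = the rest.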
# Assay: ASC/caspase-1 reporter retest in S. cerevisiae at one dose, specificity check for NALP1 project (AID 488857)
# Settings: S. cerevisiae ASC/Caspase-1, beta-galactosidase luminescence, 24 h; at 10 µM; stronger effect = higher value
row,Structure (SMILES),inhibition
1,CCCCNC(=O)Nc1cc(C)on1,27.1%
2,Cc1cccc(C(=O)NCc2ccc(S(N)(=O)=O)cc2)c1[N+](=O)[O-],30.2%
3,O=C(Nc1ccccc1)N1CCc2ccccc2C1,71.7% (active)
4,COc1ccccc1C(=O)Nc1ccc(OCc2nnc3c4ccccc4c(C)nn23)cc1,45.4%
5,CCOC(=O)c1cc(-c2ccccc2)n(CC(=O)Nc2ccc(OC)c(OC)c2)c1C,37.5%
6,CC(=O)NS(=O)(=O)c1ccc(NC(=O)CSc2ccccc2)cc1,18.9%
7,O=C(/C=C/c1c[nH]c2ccccc12)c1ccccc1,86.5% (active)
8,CCOC(=O)c1c(C)[nH]c2c1-c1ccccc1C(=O)C2=O,26.6%
9,C(=C\c1nc(N2CCCC2)c2ccccc2n1)/c1ccccc1,91.5% (active)
10,CSc1ccc(/C=C/C(=O)c2ccc(O)cc2)cc1,81.2% (active)
11,CCOc1ccc(S(=O)(=O)N2c3ccccc3CC2C)cc1 (centres undefined),52.7% (active)
12,O=c1cc(-c2ccccc2)[nH]c2nc3ccccc3n12,44.1%
13,Cc1cccc(/C=C/C(=O)c2ccc(NC3=NCCCS3)cc2)c1,60.4% (active)
14,Cc1cccc(OC(=O)c2cn(C)nc2C(F)(F)F)c1C,50.9% (active)
15,Oc1c(Br)cc(Br)cc1C=Nc1cccnc1,54.1% (active)
16,Cc1nc2c(ccc3c2ccc2nc(C)sc23)s1,38.2%
17,Nc1[nH]c(=O)ncc1F,81.2% (active)
18,CC(=O)c1c(C)oc2c1C(=O)c1ccccc1C2=O,74.2% (active)
19,CCOC(=O)/C=C/C(=O)Nc1cccc([N+](=O)[O-])c1,55.5% (active)
20,CC(C)C(NS(=O)(=O)c1ccc2c(c1)oc(=O)n2C)C(=O)N1CCN(C2CCCCC2)CC1 (centres undefined),34.7%
21,COc1ccc(C(=O)/C=C/Nc2ccc([N+](=O)[O-])cc2C)c(OC)c1,28.5%
22,CCOC(=O)c1cc(-c2ccc(OC)cc2)nc2c1c(C)nn2CCC#N,49.6%
23,CCOc1ccc(C2N(c3ccc(F)cc3)C(=O)C3CCCN32)cc1 (centres undefined),26.1%
24,CCOc1nc(-c2ccccc2Cl)ccc1C#N,45.4%
25,CCOc1ccc(NC(=O)CSc2nnc(C)n2Cc2ccccc2)cc1,37.3%
26,C=CCn1c(CNC(=O)c2cccs2)nnc1SCC(=O)Nc1ccc(C(=O)O)cc1,28.1%
27,O=S(=O)(/C=C/c1ccccc1)NC1CCCCCCC1,66.8% (active)
28,CC(C)(C)C1=CC(=O)C(=O)C(C(C)(C)C)=C1,12.5%
29,CC(C)c1ccc(CN2CCN(C(=O)CCl)CC2)cc1,35.6%
